Screening results from PubChem.
A selection: hits, their analogues and other compounds. The true share with any hit is near 3.6%.
IL1B cytotox = cytotoxicity in IL-1B stimulated HUVEC, primary screen, cytotoxicity control for IL-1B NFkB translocation project, imaging, Hoechst nuclear count, IL-1B stimulus; cell count reduction, % at 2 µM; 94,000 tested, 0.41% active; HUVEC cell count loss;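 active = cell count reduction more than 3 SD above the screen-wide mean, cut at about 70% in these data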;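 also: normalized per plate to untreated control cells as the no-loss baseline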
IL1B NFkB pot = enhancers of NFkB p65 translocation in HUVEC – imaging, IL-1B stimulus, high-content imaging, primary screen | 94,000 tested, 0.3% active | activation, % at 2 µM | AID 819, 2007 | HUVEC IL-1B NFkB p65 nuclear translocation imaging;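 active = activation above 40%, about the mean plus 3 SD, also judged a hit on visual image review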;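 also: percent activation is computed from the nuclear over cytoplasmic p65 intensity ratio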
NFkB transloc inh = inhibitors of IL-1B driven NFkB p65 nuclear import, primary screen, imaging, HUVEC, IL-1B stimulus, high-content imaging; HUVEC IL-1B NFkB p65 nuclear translocation imaging; inhibition, % at 2 µM; 94,000 tested, 0.43% active; AID 796, 2007;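 active = inhibition above about 30% together with a positive call from visual inspection of the well image, limit read from the data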;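 also: nuclear over cytoplasmic p65 intensity ratio measured by imaging; 0% = IL-1B stimulated DMSO wells and 100% = unstimulated DMSO wells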
ERa coact inh = ERα–SRC-1 coactivator interaction inhibitors, primary screen, biochemical, TR-FRET, ERα LBD, estradiol-bound; inhibition, % at 25.6 µM; 86,000 tested, 1.7% active; TR-FRET ER-alpha LBD / SRC-1 peptide; in the data active = inhibition above about 50%;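 also: 0% = receptor plus peptide control and 100% = peptide only without receptor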
ERa SRC1 pot = enhancers of ERα–SRC-1 coactivator binding, primary screen, biochemical, TR-FRET, ERα LBD, low estradiol; 86,000 tested, 1.3% active; TR-FRET ERalpha-LBD/SRC-Cy5 coactivator binding, 2 h; 100 = basal binding, no effect; coactivator binding (% of control), % at 25.6 µM; AID 639, 2007; in the data active = activity above about 200%;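 also: binding measured in presence of low estradiol as agonist stimulus; 0% = peptide alone without receptor and 100% = receptor with peptide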
ERb SRC1 inh = inhibitors of ERβ-SRC1 coactivator interaction, primary screen, biochemical, TR-FRET, ERβ LBD, SRC-1 peptide; inhibition, % at 25.6 µM; 86,000 tested, 1.3% active; Estrogen receptor beta (Homo sapiens), Q92731; AID 633, 2007; TR-FRET ER-beta LBD / SRC1-Cy5 peptide binding; receptor agonist-loaded with 1 µM estradiol;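 active = compounds whose percent inhibition of the receptor-coactivator binding signal exceeds about 50% in the single-dose screen, limit read from the data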;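 also: 0% = receptor plus peptide wells without compound and 100% = peptide-only wells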
Target sequence (Q92731 whole entry, looked up, the tested form may be a part): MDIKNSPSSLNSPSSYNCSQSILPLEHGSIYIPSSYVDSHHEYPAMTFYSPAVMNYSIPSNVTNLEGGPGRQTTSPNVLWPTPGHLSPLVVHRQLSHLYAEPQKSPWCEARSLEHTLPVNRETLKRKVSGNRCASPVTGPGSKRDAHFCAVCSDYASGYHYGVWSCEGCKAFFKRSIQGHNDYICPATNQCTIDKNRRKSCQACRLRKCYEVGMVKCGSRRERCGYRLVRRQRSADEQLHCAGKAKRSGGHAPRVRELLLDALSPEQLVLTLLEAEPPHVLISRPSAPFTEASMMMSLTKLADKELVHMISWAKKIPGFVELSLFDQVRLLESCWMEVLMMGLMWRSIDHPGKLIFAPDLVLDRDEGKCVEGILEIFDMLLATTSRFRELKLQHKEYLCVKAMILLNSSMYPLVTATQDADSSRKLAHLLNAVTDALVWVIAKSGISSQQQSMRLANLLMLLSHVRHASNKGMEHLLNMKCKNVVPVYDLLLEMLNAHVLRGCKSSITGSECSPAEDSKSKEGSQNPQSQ
An asterisk follows results filed as active; [ ] = another dose, or the depositor's remark.

`CCN1CCN(C(C)C(=O)Nc2c(C)n(C)n(-c3ccccc3)c2=O)CC1` (stereo unspecified) gave IL1B cytotox -12.5, IL1B NFkB pot 5.5, NFkB transloc inh -5.5, ERa coact inh -0.9, ERa SRC1 pot 105.1 and ERb SRC1 inh 6.9.
`Cc1nn(-c2ccc(F)cc2)c2nc(N)c(C#N)c(-c3cccs3)c12` gave IL1B cytotox -37.3, IL1B NFkB pot -3.4, NFkB transloc inh 3.4, ERa coact inh 19.0, ERa SRC1 pot 243.1*[fluorescence artefact?] and ERb SRC1 inh 34.0.
`Cc1oc(-c2ccc(Cl)cc2)nc1CN1CCCC(C(=O)NCc2cccnc2)C1` (stereo unspecified) gave IL1B cytotox -4.7, IL1B NFkB pot -11.0, NFkB transloc inh 11.0, ERa coact inh -6.7, ERa SRC1 pot 109.3 and ERb SRC1 inh 53.1*.
`CCC(C)n1cnc2c(c1=O)c1nc3ccccc3nc1n2-c1ccc2c(c1)OCCO2` (stereo unspecified) gave IL1B cytotox -12.8, IL1B NFkB pot 10.5, NFkB transloc inh -10.5, ERa coact inh 30.4, ERa SRC1 pot 246.1* and ERb SRC1 inh 10.3.
For Cn1c2ccccc2c(=O)c2c(=O)n(C3CCCCC3)c(-c3cccs3)nc21 the results were IL1B cytotox -7.6, IL1B NFkB pot -15.2, NFkB transloc inh 15.2, ERa coact inh 30.1, ERa SRC1 pot 436.3*[fluorescence artefact?] and ERb SRC1 inh 4.4.
`CCOc1cc2[nH]c(=S)n(CCc3ccc(OC)c(OC)c3)c(=O)c2cc1OCC` gave IL1B cytotox 3.1, IL1B NFkB pot -4.8, NFkB transloc inh 4.8, ERa coact inh 56.7*[fluorescence artefact?], ERa SRC1 pot 62.2 and ERb SRC1 inh 30.9.
For CCOC(=O)c1cnn(-c2ccccc2)c1-n1cccc1C(=O)C(=O)Nc1ccc(OC)cc1 the results were IL1B cytotox 94.2*, IL1B NFkB pot 9.4 and NFkB transloc inh -9.4.
Screening O=C(c1cccs1)N1CCN(S(=O)(=O)c2ccccc2)CC1 returned IL1B cytotox 21.5, IL1B NFkB pot -10.3, NFkB transloc inh 10.3, ERa coact inh -3.0, ERa SRC1 pot 98.2 and ERb SRC1 inh -2.9.
For Cc1sc(-c2ccncc2)nc1OC(=O)c1ccc(Cl)cc1 the results were IL1B cytotox -7.8, IL1B NFkB pot -2.9, NFkB transloc inh 2.9, ERa coact inh 7.7, ERa SRC1 pot 113.0 and ERb SRC1 inh 10.0.
Screening CCOc1cc(/C=C(\C#N)c2[nH]nc(N)c2C#N)ccc1O returned IL1B cytotox 10.5, IL1B NFkB pot 0.7, NFkB transloc inh -0.7, ERa coact inh 8.9, ERa SRC1 pot 69.8 and ERb SRC1 inh 33.6.
`CCN(CC)S(=O)(=O)c1ccc(C(=O)NCc2ccc3c(c2)cc(C)n3C)cc1` gave IL1B cytotox 5.3, IL1B NFkB pot -5.9, NFkB transloc inh 5.9, ERa coact inh -1.1, ERa SRC1 pot 141.1 and ERb SRC1 inh -6.8.
`CCN(CC)c1ccc(-c2c(C#N)c(N)nc(OC)c2C#N)cc1` gave IL1B cytotox -130.0, IL1B NFkB pot 7.1, NFkB transloc inh -7.1, ERa coact inh 21.1, ERa SRC1 pot 212.5*[fluorescence artefact?] and ERb SRC1 inh 25.6.
For CCOC(=O)C1=C(C)Nc2nnnn2C1c1ccc(OC)c(Br)c1 (stereo unspecified) the results were IL1B cytotox 10.9, IL1B NFkB pot inconclusive, NFkB transloc inh -58.8, ERa coact inh -7.6, ERa SRC1 pot 140.8 and ERb SRC1 inh -2.9.
Screening O=C(Nc1ccc2c(c1)OCO2)Nc1ccc(Br)cn1 returned IL1B cytotox -0.7, IL1B NFkB pot 16.5, NFkB transloc inh -16.5, ERa coact inh 15.4, ERa SRC1 pot 228.2* and ERb SRC1 inh 32.7.
`Cc1cc(NC(=O)Cc2cccs2)no1` gave IL1B cytotox -24.6, IL1B NFkB pot 19.9, NFkB transloc inh -19.9, ERa coact inh 96.8*[fluorescence artefact?], ERa SRC1 pot 16.6 and ERb SRC1 inh 88.7*[fluorescence artefact?].
For Cc1ccc2[nH]c(=O)c(C3C(C#N)=C(N)Oc4c3ccc3cccnc43)cc2c1 (stereo unspecified) the results were IL1B cytotox 6.7, IL1B NFkB pot 13.6, NFkB transloc inh -13.6, ERa coact inh 78.8*, ERa SRC1 pot 49.3 and ERb SRC1 inh 60.9*.
`COCCCn1c(=N)c(C(=O)NCc2ccc3c(c2)OCO3)cc2c(=O)n3cccc(C)c3nc21` gave ERa coact inh 18.7, ERa SRC1 pot 91.5 and ERb SRC1 inh 24.0.
